# Results from ChEMBL document CHEMBL1961873, “Compounds: GSK PKIS; Assays: Nanosyn kinase panel” (2012).
# How the values were obtained:
# [1] = biological target: Mitogen-activated protein kinase kinase kinase kinase 4 (Homo sapiens) (UniProt O95819); settings: at 1 µM;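 further: reported figure is an averaged inhibition value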
# [2] = biological target: Dual specificity mitogen-activated protein kinase kinase 1 (Homo sapiens) (UniProt Q02750); settings: at 0.1 µM
# [3] = biological target: Dual specificity mitogen-activated protein kinase kinase 1 (Homo sapiens) (UniProt Q02750); settings: at 1 µM
# [4] = biological target: Misshapen-like kinase 1 (Homo sapiens) (UniProt Q8N4C8); settings: at 0.1 µM
# [5] = biological target: Misshapen-like kinase 1 (Homo sapiens) (UniProt Q8N4C8); settings: at 1 µM
# [6] = biological target: T1, Serine/threonine-protein kinase 4 (Homo sapiens) (UniProt Q13043); settings: at 0.1 µM
# T1 sequence (whole entry): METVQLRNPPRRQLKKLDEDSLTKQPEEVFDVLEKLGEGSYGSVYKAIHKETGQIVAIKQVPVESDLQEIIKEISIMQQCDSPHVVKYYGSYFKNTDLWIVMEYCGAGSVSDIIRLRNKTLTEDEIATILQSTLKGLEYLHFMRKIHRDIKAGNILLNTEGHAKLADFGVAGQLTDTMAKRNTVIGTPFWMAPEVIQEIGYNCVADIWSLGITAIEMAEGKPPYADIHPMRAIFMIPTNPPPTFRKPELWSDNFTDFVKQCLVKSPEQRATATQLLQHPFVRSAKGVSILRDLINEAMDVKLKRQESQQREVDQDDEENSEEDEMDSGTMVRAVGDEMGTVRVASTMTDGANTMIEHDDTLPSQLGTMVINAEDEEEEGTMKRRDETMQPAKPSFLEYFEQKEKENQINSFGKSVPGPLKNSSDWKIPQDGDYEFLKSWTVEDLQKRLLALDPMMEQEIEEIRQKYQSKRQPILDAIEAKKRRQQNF
# [7] = biological target: T1, Serine/threonine-protein kinase 4 (Homo sapiens); settings: at 1 µM
# [8] = biological target: T2, Serine/threonine-protein kinase 3 (Homo sapiens) (UniProt Q13188); settings: at 0.1 µM
# T2 sequence (whole entry): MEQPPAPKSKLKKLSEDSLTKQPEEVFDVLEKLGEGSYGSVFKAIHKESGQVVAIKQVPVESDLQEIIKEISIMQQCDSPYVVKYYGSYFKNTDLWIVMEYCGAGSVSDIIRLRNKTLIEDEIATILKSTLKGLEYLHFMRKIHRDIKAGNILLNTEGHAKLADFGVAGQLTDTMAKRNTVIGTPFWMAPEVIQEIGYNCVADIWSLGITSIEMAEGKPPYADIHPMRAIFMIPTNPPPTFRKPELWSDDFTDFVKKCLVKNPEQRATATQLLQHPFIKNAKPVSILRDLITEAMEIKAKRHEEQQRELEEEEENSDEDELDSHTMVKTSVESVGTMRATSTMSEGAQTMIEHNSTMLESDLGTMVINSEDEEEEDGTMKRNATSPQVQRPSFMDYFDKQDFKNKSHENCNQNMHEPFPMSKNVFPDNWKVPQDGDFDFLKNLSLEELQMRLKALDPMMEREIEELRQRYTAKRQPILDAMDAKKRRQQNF
# [9] = biological target: T2, Serine/threonine-protein kinase 3 (Homo sapiens); settings: at 1 µM
# [10] = biological target: Serine/threonine-protein kinase 26 (Homo sapiens) (UniProt Q9P289); settings: at 0.1 µM
# [11] = biological target: Serine/threonine-protein kinase 26 (Homo sapiens) (UniProt Q9P289); settings: at 1 µM
# [12] = biological target: Serine/threonine-protein kinase PAK 1 (Homo sapiens) (UniProt Q13153); settings: at 0.1 µM
# [13] = biological target: Serine/threonine-protein kinase PAK 1 (Homo sapiens) (UniProt Q13153); settings: at 1 µM
# [14] = biological target: Serine/threonine-protein kinase PAK 2 (Homo sapiens) (UniProt Q13177); settings: at 0.1 µM
# [15] = biological target: Serine/threonine-protein kinase PAK 2 (Homo sapiens) (UniProt Q13177); settings: at 1 µM
# [16] = biological target: Serine/threonine-protein kinase PAK 3 (Homo sapiens) (UniProt O75914); settings: at 0.1 µM
# [17] = biological target: Serine/threonine-protein kinase PAK 3 (Homo sapiens) (UniProt O75914); settings: at 1 µM
# [18] = biological target: Serine/threonine-protein kinase PAK 5 (Homo sapiens) (UniProt Q9P286); settings: at 0.1 µM
# [19] = biological target: Serine/threonine-protein kinase PAK 5 (Homo sapiens) (UniProt Q9P286); settings: at 1 µM
# [20] = biological target: Serine/threonine-protein kinase PAK 6 (Homo sapiens) (UniProt Q9NQU5); settings: at 0.1 µM;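 further: mean PAK6 inhibition reported from the GSK PKIS screen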
# Sequence of Serine/threonine-protein kinase PAK 6 (Homo sapiens) (Q9NQU5 whole entry, looked up): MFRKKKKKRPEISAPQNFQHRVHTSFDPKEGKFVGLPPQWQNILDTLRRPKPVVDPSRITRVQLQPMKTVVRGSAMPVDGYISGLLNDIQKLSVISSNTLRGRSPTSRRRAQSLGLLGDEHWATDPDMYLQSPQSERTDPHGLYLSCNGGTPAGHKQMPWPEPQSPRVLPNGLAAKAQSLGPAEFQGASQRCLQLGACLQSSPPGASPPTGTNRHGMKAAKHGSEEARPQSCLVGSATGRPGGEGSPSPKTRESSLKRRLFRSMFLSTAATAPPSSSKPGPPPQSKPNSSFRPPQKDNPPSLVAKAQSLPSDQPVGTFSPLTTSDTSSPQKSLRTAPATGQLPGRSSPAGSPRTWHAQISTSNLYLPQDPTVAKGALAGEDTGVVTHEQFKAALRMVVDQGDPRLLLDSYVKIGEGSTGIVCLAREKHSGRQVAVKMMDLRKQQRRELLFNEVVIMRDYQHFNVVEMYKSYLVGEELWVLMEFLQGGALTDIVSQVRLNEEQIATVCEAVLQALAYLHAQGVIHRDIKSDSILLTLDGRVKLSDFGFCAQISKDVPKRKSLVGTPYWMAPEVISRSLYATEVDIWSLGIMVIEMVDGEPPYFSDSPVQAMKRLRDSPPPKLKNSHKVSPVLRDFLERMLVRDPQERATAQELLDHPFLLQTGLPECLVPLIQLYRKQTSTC
# Sequence of Serine/threonine-protein kinase PAK 3 (Homo sapiens) (O75914 whole entry, looked up): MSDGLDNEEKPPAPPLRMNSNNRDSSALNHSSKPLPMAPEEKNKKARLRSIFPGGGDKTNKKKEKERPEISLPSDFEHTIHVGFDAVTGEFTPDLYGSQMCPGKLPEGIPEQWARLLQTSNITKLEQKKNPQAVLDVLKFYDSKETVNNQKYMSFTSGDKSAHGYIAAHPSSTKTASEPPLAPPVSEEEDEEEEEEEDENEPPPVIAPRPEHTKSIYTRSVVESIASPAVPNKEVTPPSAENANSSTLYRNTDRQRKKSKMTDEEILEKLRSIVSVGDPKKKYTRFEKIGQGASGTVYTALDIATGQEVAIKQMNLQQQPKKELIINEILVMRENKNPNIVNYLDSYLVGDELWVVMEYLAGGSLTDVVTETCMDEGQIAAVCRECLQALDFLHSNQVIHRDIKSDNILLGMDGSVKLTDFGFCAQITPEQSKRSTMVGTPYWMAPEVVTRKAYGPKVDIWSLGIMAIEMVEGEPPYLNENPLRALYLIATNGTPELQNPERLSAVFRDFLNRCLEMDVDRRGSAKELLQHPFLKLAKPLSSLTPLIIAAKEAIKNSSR
# Sequence of Dual specificity mitogen-activated protein kinase kinase 1 (Homo sapiens) (Q02750 whole entry): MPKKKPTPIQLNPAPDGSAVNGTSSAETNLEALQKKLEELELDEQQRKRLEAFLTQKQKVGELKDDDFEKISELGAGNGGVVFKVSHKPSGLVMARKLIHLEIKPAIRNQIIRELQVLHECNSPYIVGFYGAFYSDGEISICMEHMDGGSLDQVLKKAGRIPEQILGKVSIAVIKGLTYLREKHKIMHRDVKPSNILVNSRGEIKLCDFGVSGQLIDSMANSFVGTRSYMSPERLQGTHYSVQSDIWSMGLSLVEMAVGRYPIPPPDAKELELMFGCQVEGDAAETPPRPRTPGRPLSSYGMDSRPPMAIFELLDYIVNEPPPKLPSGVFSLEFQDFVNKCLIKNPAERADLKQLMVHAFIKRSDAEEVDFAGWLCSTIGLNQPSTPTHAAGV
# Sequence of Serine/threonine-protein kinase PAK 1 (Homo sapiens) (Q13153 whole entry): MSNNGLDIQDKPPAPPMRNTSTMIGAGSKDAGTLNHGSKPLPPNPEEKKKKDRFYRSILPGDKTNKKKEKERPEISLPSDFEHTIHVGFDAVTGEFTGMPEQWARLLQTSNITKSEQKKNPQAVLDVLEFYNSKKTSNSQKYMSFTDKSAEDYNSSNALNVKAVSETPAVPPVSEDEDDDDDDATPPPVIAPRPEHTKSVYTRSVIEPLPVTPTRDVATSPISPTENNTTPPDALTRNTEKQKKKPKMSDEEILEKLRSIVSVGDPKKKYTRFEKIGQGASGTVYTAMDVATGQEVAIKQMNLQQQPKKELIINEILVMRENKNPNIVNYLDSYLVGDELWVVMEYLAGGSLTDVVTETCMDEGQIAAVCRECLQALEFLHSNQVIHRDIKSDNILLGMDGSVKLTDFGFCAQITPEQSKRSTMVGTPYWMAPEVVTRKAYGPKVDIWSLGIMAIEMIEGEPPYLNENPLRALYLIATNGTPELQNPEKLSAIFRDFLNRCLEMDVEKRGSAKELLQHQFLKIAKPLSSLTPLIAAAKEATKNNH
# Sequence of Serine/threonine-protein kinase 26 (Homo sapiens) (Q9P289 2-416 limits assumed): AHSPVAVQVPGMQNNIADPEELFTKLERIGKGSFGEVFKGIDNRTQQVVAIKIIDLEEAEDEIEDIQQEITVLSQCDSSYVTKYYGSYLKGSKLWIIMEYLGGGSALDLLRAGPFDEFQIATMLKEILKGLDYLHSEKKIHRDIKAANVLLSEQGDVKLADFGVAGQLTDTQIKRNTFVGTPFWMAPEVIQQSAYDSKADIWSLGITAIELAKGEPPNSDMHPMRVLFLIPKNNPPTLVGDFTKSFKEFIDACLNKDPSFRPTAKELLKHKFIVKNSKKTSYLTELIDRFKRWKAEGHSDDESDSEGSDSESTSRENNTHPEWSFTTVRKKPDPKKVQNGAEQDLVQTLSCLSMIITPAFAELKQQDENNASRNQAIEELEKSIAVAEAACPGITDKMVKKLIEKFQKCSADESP
# Sequence of Mitogen-activated protein kinase kinase kinase kinase 4 (Homo sapiens) (O95819 2-1239 limits assumed): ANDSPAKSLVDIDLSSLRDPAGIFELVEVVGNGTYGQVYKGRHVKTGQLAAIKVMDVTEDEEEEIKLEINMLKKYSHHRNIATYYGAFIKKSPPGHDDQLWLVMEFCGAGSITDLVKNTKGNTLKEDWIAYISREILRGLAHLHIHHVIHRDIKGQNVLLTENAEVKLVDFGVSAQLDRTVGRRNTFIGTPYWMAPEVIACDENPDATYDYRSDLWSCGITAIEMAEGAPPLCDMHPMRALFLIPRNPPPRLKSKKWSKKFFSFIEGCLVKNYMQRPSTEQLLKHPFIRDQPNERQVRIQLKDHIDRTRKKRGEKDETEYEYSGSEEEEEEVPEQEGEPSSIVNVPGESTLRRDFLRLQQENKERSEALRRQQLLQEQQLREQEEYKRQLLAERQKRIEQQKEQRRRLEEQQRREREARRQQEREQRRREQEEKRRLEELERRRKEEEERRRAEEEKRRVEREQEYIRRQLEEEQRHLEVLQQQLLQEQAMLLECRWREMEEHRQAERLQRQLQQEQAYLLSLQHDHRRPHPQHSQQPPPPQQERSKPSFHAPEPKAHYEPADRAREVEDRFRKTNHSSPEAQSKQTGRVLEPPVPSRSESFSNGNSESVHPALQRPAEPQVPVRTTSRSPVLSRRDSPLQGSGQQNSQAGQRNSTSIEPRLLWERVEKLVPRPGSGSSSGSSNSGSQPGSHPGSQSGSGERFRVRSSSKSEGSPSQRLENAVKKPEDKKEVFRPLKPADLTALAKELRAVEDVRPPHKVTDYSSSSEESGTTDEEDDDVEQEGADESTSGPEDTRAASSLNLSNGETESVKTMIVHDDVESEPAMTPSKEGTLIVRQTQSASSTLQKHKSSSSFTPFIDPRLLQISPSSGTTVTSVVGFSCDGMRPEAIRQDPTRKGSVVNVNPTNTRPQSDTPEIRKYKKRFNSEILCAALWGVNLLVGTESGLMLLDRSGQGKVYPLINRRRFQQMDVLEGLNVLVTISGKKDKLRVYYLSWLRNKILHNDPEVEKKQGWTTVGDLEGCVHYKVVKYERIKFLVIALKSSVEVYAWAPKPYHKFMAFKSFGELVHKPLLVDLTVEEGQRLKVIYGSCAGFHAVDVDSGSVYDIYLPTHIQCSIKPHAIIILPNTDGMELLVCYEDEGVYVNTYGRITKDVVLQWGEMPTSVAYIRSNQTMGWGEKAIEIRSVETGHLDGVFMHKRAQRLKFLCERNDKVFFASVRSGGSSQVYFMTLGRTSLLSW
# Sequence of Serine/threonine-protein kinase PAK 2 (Homo sapiens) (Q13177 whole entry): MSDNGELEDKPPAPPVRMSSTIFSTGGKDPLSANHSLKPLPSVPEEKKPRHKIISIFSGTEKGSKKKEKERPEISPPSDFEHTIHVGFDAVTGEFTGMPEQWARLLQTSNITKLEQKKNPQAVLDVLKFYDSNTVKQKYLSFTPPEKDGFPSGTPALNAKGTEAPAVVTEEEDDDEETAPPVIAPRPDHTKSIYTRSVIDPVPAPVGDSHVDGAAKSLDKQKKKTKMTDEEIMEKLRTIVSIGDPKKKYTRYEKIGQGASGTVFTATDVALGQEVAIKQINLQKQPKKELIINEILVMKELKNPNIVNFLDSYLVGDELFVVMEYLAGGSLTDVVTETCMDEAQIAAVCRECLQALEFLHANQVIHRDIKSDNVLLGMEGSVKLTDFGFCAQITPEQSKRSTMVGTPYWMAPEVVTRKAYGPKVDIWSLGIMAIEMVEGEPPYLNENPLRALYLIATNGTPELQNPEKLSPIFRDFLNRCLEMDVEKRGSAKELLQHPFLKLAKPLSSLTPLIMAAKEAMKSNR
Structure (SMILES),inhibition [1],inhibition [2],inhibition [3],inhibition [4],inhibition [5],inhibition [6],inhibition [7],inhibition [8],inhibition [9],inhibition [10],inhibition [11],inhibition [12],inhibition [13],inhibition [14],inhibition [15],inhibition [16],inhibition [17],inhibition [18],inhibition [19],inhibition [20]
Nc1nccc(-c2c(-c3ccc(F)cc3)ncn2C2CCC(O)CC2)n1 (configuration not stated),72.8%,-3.17%,-3.2%,6.81%,62.4%,0.86%,22%,-0.05%,14.6%,0.75%,4.04%,-2.38%,-3.74%,-0.84%,-0.18%,-3.15%,-3.59%,-2.46%,0.21%,4.1%
O=C(Nc1n[nH]c2nc(-c3ccco3)ccc12)C1CC1,32.1%,-0.04%,0.75%,3.07%,18.1%,1.17%,1.95%,0%,-0.23%,0.08%,1.1%,0.35%,1.74%,0.42%,-0.03%,0.51%,0.64%,5.55%,3.74%,6.27%
CS(=O)(=O)CCNCc1ccc(-c2ccc3ncnc(Nc4ccc(OCc5ccccc5)c(Br)c4)c3c2)o1,6.29%,1.96%,1.78%,4.51%,5.24%,2.67%,2.76%,4.32%,5.08%,-0.82%,-1.33%,5.64%,8.98%,0.93%,1.63%,5.05%,4.4%,1.46%,0.13%,-8.08%
C#Cc1cccc(Nc2ncnc3ccc(OCCCCNCCS(C)(=O)=O)cc23)c1,19.6%,6.88%,4.96%,9.17%,17.6%,4.35%,7.8%,5.45%,7.49%,-2.14%,-0.45%,9.27%,7.48%,2.71%,1.48%,4.58%,5.67%,2.62%,4.31%,-6.04%
C[C@@H](Oc1cc(-n2cnc3ccc(OC4CCN(C)CC4)cc32)sc1C(N)=O)c1ccccc1Cl,7.81%,1.83%,2.54%,6.26%,5.92%,4.68%,19.5%,6.85%,13.4%,-3.27%,,5.45%,7.26%,1.74%,2.5%,5.07%,10.3%,4.34%,5.61%,
O=C1Nc2ccccc2/C1=C/Nc1ccc(-n2cncn2)cc1,65.8%,6.13%,6.15%,15.3%,56.5%,14.9%,54.4%,9.7%,35.7%,-0.63%,5.15%,6.65%,8.31%,1.82%,2.17%,5.31%,5.49%,,-2.52%,-0.09%
COc1cccc(/C=N/Nc2ncnc3c2cnn3-c2cccc(OC)c2)c1,10.8%,3.68%,2.66%,5.65%,10.9%,2.42%,3.52%,3.29%,3.95%,-3.41%,-1.93%,7.47%,6.13%,1.74%,1.26%,2.7%,4.34%,1.31%,-2.49%,-3.17%
C/C(Nc1ccc(S(N)(=O)=O)cc1)=C1/C(=O)Nc2ccccc21,88.3%,-1.13%,0.96%,34.1%,85.3%,10.2%,55.3%,3.63%,42.3%,-1.9%,15.6%,-3.4%,2.37%,-1.56%,-1.06%,-1.9%,-1.11%,-6.43%,2.88%,-4.08%
NC(=O)Cc1ccccc1Oc1nccc(-c2c(-c3ccc(F)cc3)ncn2C2CCNCC2)n1,6.68%,2.01%,2.53%,4.37%,6.95%,1.4%,3.79%,2.69%,4.24%,-0.95%,-1.77%,4.71%,7.55%,1.39%,1.36%,0.09%,3.36%,-1.8%,-2.81%,1.97%
COc1cc2ncn(-c3cc(OCc4ccccc4C(F)(F)F)c(C(C)=O)s3)c2cc1OC,8.16%,3.88%,3.7%,5%,8.55%,3.51%,3.86%,3.42%,7.42%,-0.47%,-1.77%,5.43%,4.68%,0.85%,1.29%,4.94%,2.41%,-1.43%,0.17%,-1.14%
O=C(NCC1CC1)c1ccc(-c2cccc(C(=O)NC3CC3)c2)cc1,2.03%,3.01%,1.66%,2.89%,-1.8%,4.49%,5.3%,4.78%,3.31%,-2.14%,-6.13%,1.6%,3.71%,2.76%,1.58%,2.9%,2.97%,9.42%,6.07%,-1.35%
CS(=O)(=O)CCNCc1cc(-c2cc3c(Nc4ccc(OCc5cccc(F)c5)c(Cl)c4)ncnc3s2)cs1,10.3%,4.54%,5.74%,6.33%,8.36%,4.99%,6.28%,6.59%,6.16%,-2.65%,-1.71%,10.9%,9.09%,2.13%,3.83%,4.86%,7.41%,5.61%,3.34%,-6.6%
O=C(Nc1n[nH]c2cc(-c3ccccc3)ccc12)C1CC1,74.2%,4.67%,3.62%,21.4%,64.5%,4.78%,6.38%,5.18%,6.35%,-2.61%,-4.03%,7.59%,7.76%,1.44%,2.41%,5.22%,6.01%,0.11%,-0.04%,5.51%
Cc1ccc(C(=O)NC2CCC2)cc1-c1ccc(C(=O)NCC2CC2)cc1,3.8%,2.81%,2.71%,5.5%,4.67%,3.29%,1.77%,1.04%,1.53%,-3.48%,-4.44%,6.1%,8.35%,2.22%,2.3%,3.41%,3.03%,-0.72%,-2.79%,3.05%
